Common to all, as to assay: DAPPL (digital affinity profiling via proximity ligation, sequencing); 10 mM Tris-HCl pH 7.5, 50 mM NaCl, 1 mM DTT, 4% glycerol, room temperature, 30 min; GST-TFs on glutathione beads, 16-mer random dsDNA library, 0.1% formaldehyde crosslink after washing; high values mean tight binding
What all share (settings): protein: recombinant; tags: N-terminal GST; dsDNA, one strand shown

The target of one test is T1, GABPA (Homo sapiens, UniProt Q06546 1-454).
T1 sequence: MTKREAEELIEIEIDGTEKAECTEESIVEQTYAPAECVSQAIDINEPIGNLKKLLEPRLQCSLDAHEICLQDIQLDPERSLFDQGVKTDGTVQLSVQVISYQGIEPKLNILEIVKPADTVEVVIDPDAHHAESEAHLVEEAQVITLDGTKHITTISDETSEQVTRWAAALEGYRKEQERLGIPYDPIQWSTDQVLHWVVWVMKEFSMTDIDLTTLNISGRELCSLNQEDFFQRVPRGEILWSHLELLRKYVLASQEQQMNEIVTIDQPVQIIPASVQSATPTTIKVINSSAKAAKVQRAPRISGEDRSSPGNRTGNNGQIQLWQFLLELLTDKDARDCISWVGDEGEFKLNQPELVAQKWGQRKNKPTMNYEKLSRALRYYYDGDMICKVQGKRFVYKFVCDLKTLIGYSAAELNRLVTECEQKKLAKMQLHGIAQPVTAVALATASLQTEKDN
In a few lines: (§1)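 Binding signal is defined as a hexamer's read frequency for one factor over its frequency for the tag-only sample. To obtain reads, GST-fused human transcription factors were expressed in yeast, captured on glutathione beads, barcoded with DNA and pooled with that sample. Pools met 200 nmole of a 16-mer random double-stranded DNA library in Tris/NaCl/DTT/glycerol buffer for 30 min at room temperature before washing, 0.1% formaldehyde crosslinking, proximity ligation (BsaI/T4 ligase, 1 h, 37 °C), PCR and Illumina NextSeq500 sequencing.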

For a further test, the target named is ELF1 (Homo sapiens, UniProt P32519 1-619). The procedure, abridged:
as §1

Another test has as its target T2, EHF (Homo sapiens, UniProt Q9NZC4 1-300).
T2 sequence: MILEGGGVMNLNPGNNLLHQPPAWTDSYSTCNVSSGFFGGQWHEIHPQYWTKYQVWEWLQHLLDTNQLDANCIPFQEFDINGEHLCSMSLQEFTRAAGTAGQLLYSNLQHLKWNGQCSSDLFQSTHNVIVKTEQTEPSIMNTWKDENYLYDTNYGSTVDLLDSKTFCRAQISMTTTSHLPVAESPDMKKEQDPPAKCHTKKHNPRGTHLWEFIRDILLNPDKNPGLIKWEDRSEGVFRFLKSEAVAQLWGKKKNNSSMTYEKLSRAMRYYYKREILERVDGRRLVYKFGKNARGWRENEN
In a few lines: as §1

In a further test the target is T3, SPIC (Homo sapiens, UniProt Q8N5J4 1-248).
T3 sequence: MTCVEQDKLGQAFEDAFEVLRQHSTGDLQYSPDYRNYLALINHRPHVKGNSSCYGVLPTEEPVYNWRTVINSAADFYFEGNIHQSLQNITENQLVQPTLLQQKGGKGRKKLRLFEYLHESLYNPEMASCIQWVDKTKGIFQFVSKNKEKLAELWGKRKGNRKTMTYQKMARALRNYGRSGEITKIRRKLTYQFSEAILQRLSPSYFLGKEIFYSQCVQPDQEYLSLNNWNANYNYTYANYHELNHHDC
In a few lines:
as §1

For another test, the target named is T4, ELF3 (Homo sapiens, UniProt P78545 1-371).
T4 sequence: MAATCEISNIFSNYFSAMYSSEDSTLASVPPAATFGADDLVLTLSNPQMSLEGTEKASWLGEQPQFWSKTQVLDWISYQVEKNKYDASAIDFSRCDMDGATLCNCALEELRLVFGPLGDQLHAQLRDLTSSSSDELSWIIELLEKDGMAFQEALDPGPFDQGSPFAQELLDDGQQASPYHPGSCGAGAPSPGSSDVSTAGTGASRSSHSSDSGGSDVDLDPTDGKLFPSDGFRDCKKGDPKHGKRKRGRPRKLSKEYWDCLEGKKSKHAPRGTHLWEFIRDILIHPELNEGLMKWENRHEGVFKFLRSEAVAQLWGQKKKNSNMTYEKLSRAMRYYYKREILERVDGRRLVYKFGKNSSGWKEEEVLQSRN
In a few lines:
as §1

The target in the next test is T5, ERF (Homo sapiens, UniProt P50548 1-548).
T5 sequence: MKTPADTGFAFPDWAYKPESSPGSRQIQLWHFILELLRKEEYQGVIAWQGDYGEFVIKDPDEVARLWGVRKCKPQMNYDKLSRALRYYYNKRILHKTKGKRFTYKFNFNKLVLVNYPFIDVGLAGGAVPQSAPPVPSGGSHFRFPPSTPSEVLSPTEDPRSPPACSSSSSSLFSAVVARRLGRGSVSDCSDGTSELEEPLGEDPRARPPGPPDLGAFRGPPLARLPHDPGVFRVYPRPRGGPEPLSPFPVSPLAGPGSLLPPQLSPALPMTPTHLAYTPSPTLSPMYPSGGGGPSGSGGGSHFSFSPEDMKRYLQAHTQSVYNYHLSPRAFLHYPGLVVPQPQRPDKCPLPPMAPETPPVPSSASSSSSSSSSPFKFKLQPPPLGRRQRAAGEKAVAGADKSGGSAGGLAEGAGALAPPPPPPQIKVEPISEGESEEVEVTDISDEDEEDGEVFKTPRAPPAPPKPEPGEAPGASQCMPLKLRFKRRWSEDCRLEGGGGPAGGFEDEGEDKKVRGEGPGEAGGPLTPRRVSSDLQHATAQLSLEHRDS
The procedure, abridged: as §1

Another test has as its target T6, ETS2 (Homo sapiens, UniProt P15036 1-469).
T6 sequence: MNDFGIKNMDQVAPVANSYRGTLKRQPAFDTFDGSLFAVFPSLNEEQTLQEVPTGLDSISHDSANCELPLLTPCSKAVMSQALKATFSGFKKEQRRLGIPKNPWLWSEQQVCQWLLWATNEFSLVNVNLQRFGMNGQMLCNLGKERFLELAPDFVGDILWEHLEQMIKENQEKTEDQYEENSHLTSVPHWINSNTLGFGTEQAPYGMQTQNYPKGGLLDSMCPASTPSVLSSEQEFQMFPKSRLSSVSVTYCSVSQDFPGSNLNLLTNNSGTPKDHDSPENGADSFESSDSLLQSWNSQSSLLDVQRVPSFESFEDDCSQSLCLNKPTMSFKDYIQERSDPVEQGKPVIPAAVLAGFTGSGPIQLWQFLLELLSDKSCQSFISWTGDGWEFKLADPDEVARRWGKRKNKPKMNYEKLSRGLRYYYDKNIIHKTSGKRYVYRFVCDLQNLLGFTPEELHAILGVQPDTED
In a few lines: as §1

The next test has as its target T7, SPDEF (Homo sapiens, UniProt O95238 1-335).
T7 sequence: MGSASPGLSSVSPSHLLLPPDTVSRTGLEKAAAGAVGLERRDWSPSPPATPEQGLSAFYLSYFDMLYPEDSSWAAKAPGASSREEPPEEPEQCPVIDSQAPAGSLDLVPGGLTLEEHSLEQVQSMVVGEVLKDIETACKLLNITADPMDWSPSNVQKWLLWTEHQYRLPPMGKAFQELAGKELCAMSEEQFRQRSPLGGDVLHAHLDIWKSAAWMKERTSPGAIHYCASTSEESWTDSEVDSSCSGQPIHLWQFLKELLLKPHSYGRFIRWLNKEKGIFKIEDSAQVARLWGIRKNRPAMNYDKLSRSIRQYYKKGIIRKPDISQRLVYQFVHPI
In a few lines:
as §1

In another test the target is T8, ELF5 (Homo sapiens, UniProt Q9UKW6-2 1-255).
T8 sequence: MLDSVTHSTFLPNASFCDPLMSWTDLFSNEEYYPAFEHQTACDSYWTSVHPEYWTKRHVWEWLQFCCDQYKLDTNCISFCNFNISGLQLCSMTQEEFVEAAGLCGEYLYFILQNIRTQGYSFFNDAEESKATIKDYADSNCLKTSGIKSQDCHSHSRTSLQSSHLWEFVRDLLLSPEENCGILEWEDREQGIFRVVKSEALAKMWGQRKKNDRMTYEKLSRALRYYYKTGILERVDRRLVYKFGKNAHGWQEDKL
In a few lines: as §1

In a further test the target is T9, ERG (Homo sapiens, UniProt P11308 1-479).
T9 sequence: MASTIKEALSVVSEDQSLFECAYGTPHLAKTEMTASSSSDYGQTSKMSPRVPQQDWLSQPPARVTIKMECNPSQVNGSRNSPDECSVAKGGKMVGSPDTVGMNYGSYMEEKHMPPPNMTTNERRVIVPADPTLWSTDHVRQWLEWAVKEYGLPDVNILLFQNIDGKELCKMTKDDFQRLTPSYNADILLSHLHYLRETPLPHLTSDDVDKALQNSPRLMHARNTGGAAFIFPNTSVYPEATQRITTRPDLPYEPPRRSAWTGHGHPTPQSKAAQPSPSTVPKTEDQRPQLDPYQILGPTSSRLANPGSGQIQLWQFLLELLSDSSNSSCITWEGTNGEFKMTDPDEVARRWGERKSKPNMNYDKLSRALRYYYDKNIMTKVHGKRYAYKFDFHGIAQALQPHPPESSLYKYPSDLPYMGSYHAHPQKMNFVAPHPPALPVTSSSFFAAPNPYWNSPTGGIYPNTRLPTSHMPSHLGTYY
In a few lines:
as §1

A further test has as its target T10, ELK3 (Homo sapiens, UniProt P41970 1-407).
T10 sequence: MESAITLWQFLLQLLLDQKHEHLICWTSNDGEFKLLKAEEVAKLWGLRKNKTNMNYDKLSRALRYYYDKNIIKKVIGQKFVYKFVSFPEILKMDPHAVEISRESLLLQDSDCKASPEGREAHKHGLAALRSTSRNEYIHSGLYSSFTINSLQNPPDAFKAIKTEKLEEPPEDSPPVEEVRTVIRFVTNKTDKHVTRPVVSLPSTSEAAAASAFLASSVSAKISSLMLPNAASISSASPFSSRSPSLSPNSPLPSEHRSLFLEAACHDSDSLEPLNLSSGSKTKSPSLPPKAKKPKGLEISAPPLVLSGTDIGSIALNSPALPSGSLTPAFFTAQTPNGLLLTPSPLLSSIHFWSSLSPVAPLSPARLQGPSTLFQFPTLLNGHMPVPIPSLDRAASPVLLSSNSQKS
In a few lines: as §1

The next test has as its target T11, ETV2 (Homo sapiens, UniProt O00321 1-342).
T11 sequence: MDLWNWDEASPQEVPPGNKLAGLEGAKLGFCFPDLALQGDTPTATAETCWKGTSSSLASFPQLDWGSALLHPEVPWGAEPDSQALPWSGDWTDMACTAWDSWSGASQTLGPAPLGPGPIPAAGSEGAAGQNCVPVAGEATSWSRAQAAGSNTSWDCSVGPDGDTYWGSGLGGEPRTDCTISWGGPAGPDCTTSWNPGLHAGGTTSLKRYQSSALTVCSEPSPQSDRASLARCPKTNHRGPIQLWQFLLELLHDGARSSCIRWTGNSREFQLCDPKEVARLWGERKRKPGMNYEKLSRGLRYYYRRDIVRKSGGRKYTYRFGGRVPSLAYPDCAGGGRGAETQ
In a few lines: as §1

Another test deals with T12, ETV3 (Homo sapiens, UniProt P41162-2 1-143).
T12 sequence: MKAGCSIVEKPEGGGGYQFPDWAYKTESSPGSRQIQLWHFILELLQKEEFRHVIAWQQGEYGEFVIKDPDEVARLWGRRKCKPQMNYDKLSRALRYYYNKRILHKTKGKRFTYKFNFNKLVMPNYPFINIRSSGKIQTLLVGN
In a few lines: as §1

ELF1, sequence (P32519 whole entry): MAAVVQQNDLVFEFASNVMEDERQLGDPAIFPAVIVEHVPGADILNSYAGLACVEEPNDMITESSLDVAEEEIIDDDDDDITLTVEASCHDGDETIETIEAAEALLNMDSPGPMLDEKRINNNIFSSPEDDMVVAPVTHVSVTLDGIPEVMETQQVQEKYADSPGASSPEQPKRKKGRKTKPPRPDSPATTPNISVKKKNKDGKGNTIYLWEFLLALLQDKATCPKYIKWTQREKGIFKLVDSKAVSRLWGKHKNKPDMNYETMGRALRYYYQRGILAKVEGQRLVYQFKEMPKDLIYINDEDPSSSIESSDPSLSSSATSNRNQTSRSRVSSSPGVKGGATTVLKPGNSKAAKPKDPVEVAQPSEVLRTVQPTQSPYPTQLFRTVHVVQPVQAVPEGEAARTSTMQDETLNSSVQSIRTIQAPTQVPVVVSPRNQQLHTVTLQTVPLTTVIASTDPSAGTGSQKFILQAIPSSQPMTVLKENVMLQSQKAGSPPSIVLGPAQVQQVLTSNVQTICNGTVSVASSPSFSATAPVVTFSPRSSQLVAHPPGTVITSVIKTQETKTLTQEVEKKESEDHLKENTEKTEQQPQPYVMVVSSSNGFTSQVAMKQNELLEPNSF

On to CAGCAC, for which the binding signal is 1.03 fold enrichment (6-mer frequency, TF over GST control) with GABPA; 1.02 fold enrichment (6-mer frequency, TF over GST control) with ELF1; 1 fold enrichment (6-mer frequency, TF over GST control) with EHF; 1.11 fold enrichment (6-mer frequency, TF over GST control) with SPIC; 1.02 fold enrichment (6-mer frequency, TF over GST control) with ELF3; 1.04 fold enrichment (6-mer frequency, TF over GST control) with ERF. Further, in the test with ETS2, the binding signal is 1 fold enrichment (6-mer frequency, TF over GST control).
In the case of CGGGTT, the binding signal with SPIC was 1 fold enrichment (6-mer frequency, TF over GST control); with SPDEF, 1.09 fold enrichment (6-mer frequency, TF over GST control); with ELF5 it was 1.02 fold enrichment (6-mer frequency, TF over GST control).
On to ACGAGC, for which the binding signal with GABPA was 1.01 fold enrichment (6-mer frequency, TF over GST control); in the test with ERG it was 1.01 fold enrichment (6-mer frequency, TF over GST control); with EHF, 1.02 fold enrichment (6-mer frequency, TF over GST control); in the test with ELK3, 1.03 fold enrichment (6-mer frequency, TF over GST control); with SPIC, 1.06 fold enrichment (6-mer frequency, TF over GST control); with ETV2, 1.04 fold enrichment (6-mer frequency, TF over GST control). Besides, in the test with ELF3, the binding signal is 1.01 fold enrichment (6-mer frequency, TF over GST control).
As to CGCAAT, the binding signal in the test with SPIC is 1.01 fold enrichment (6-mer frequency, TF over GST control); in the test with ETV2, 1.04 fold enrichment (6-mer frequency, TF over GST control); with ETV3, 1.01 fold enrichment (6-mer frequency, TF over GST control).

For the origin of these results see publication PMC7862700, “An all-to-all approach to the identification of sequence-specific readers for epigenetic DNA modifications on cytosine”.
